The source of these data is publication PMC5700166.

One test has as its target T1, GST-Dm-Relish (Drosophila melanogaster, UniProt Q94527 99-473).
T1 sequence: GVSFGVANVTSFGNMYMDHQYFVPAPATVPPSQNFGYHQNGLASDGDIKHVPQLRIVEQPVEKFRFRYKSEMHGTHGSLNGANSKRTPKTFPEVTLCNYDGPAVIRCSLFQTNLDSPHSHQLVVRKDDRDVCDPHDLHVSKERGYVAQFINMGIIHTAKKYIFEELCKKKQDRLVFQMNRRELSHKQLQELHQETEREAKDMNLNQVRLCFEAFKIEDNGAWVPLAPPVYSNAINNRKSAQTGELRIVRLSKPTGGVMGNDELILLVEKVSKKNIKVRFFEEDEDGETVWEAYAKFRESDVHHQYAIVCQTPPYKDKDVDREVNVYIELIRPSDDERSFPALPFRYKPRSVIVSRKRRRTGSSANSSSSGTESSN
Nature of the test: protein-binding microarray (PBM); PBM: ~300 nM protein, 6 mM HEPES pH 7.8, 80 mM KCl, 0.5 mM EDTA, 0.5 mM EGTA, 6% glycerol, 35 ng/ul poly-dIdC, 1% milk, 1 h, room temperature; Ap Aiptasia and Nv Nematostella (sea anemones) / Co Capsaspora / Aq Amphimedon (sponge) / Dm Drosophila / Hu human; RHD is the Rel homology domain; high values mean tight binding. The settings on record: dsDNA, one strand shown.

The target in the next test is T2, GST-Aq-NF-kB (Amphimedon queenslandica, UniProt A9Y5G7 2-389).
T2 sequence: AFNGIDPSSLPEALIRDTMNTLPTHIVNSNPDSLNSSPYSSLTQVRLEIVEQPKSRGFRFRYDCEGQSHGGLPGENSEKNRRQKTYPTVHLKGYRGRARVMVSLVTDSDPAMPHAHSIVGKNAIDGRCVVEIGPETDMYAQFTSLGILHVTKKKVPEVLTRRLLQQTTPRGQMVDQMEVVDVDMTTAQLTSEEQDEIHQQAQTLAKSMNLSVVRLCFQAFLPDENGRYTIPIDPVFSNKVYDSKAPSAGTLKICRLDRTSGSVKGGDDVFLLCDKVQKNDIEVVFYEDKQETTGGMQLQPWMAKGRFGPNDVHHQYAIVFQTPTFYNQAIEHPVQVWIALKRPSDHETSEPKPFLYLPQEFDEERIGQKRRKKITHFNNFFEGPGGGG
The description is as above. The settings on record: dsDNA, one strand shown.

On to “CCGATTAACATCAAAAATTTCCGTGATGTTAATCGGGTCTTGATTCGCTTGACGCTGCTG”, for which the binding signal with GST-Dm-Relish is 1.61 z-score; with GST-Aq-NF-kB, 2.63 z-score.
Turning to “CCGATTAACATCAAAAAAATTTCTGATGTTAATCGGGTCTTGATTCGCTTGACGCTGCTG”, the binding signal in the test with GST-Dm-Relish worked out at 1.41 z-score; with GST-Aq-NF-kB, 1.23 z-score.
For “CCGATTAACATCAGGATTTACCATGATGTTAATCGGGTCTTGATTCGCTTGACGCTGCTG” the same measures were 3.08 z-score and 1.48 z-score.
The corresponding values for “CCGATTAACATCAAGGAATTCCATGATGTTAATCGGGTCTTGATTCGCTTGACGCTGCTG” are 2.32 z-score and 1.54 z-score.
The corresponding values for “CCGATTAACATCACGTAAATTCCTGATGTTAATCGGGTCTTGATTCGCTTGACGCTGCTG” are 1.43 z-score and 1.08 z-score.
With “CCGATTAACATCAATGGAATTCCTGATGTTAATCGGGTCTTGATTCGCTTGACGCTGCTG”, the binding signal in the test with GST-Dm-Relish stood at 3.2 z-score; with GST-Aq-NF-kB, 1.5 z-score.
Consider “CCGATTAACATCACGTGCTTTCCTGATGTTAATCGGGTCTTGATTCGCTTGACGCTGCTG”, for which the binding signal in the test with GST-Dm-Relish amounted to 2.88 z-score; with GST-Aq-NF-kB, 1.36 z-score.
The corresponding values for “CCGATTAACATCAACGGAAATCCTGATGTTAATCGGGTCTTGATTCGCTTGACGCTGCTG” are 1.24 z-score and 1.17 z-score.
The corresponding values for “CCGATTAACATCAGGAAACCCACTGATGTTAATCGGGTCTTGATTCGCTTGACGCTGCTG” are 3.86 z-score and 1.01 z-score.
Consider “CCGATTAACATCACGGGCATTCCTGATGTTAATCGGGTCTTGATTCGCTTGACGCTGCTG”, for which the binding signal came out at 2.37 z-score with GST-Dm-Relish and 3.21 z-score with GST-Aq-NF-kB.
The corresponding values for “CCGATTAACATCAGGATTTTTCATGATGTTAATCGGGTCTTGATTCGCTTGACGCTGCTG” are 1.76 z-score and 1.09 z-score.
For “CCGATTAACATCAAGGAAACTCCTGATGTTAATCGGGTCTTGATTCGCTTGACGCTGCTG” the same measures were 1.12 z-score and 2.64 z-score.
The corresponding values for “CCGATTAACATCACAGGGTTTCCTGATGTTAATCGGGTCTTGATTCGCTTGACGCTGCTG” are 2.82 z-score and 1.57 z-score.
On to “CCGATTAACATCAGGAATTCCGATGATGTTAATCGGGTCTTGATTCGCTTGACGCTGCTG”, for which the results for the binding signal with GST-Dm-Relish and in the test with GST-Aq-NF-kB were 2.4 z-score and 1.28 z-score, respectively.
For “CCGATTAACATCAGGAAATCCACTGATGTTAATCGGGTCTTGATTCGCTTGACGCTGCTG” the same measures were 2.24 z-score and 1.15 z-score.
For the sequence “CCGATTAACATCAAGGAAAGTACTGATGTTAATCGGGTCTTGATTCGCTTGACGCTGCTG”, the binding signal in the test with GST-Dm-Relish came to 4.7 z-score; with GST-Aq-NF-kB it was 2.33 z-score.
The corresponding values for “CCGATTAACATCAGGAAAGGCCATGATGTTAATCGGGTCTTGATTCGCTTGACGCTGCTG” are 1.29 z-score and 1.31 z-score.
The corresponding values for “CCGATTAACATCAAAAATTTCCTTGATGTTAATCGGGTCTTGATTCGCTTGACGCTGCTG” are 1.94 z-score and 2.1 z-score.
With “CCGATTAACATCACCCTTGCAGGTGATGTTAATCGGGTCTTGATTCGCTTGACGCTGCTG”, the results for the binding signal in the test with GST-Dm-Relish and with GST-Aq-NF-kB were 1.5 z-score and 1.27 z-score, respectively.
The corresponding values for “CCGATTAACATCACGGAAATTCCTGATGTTAATCGGGTCTTGATTCGCTTGACGCTGCTG” are 1.83 z-score and 4.88 z-score.
For “CCGATTAACATCAGAGGAATTCCTGATGTTAATCGGGTCTTGATTCGCTTGACGCTGCTG” the same measures were 2.63 z-score and 2.12 z-score.
As for “CCGATTAACATCAGGTAACTACCTGATGTTAATCGGGTCTTGATTCGCTTGACGCTGCTG”, the binding signal with GST-Dm-Relish is 3.08 z-score; in the test with GST-Aq-NF-kB, 3.17 z-score.
For “CCGATTAACATCACGGAAAAACCTGATGTTAATCGGGTCTTGATTCGCTTGACGCTGCTG” the same measures were 2.16 z-score and 3.55 z-score.
For “CCGATTAACATCATAAAATTCCATGATGTTAATCGGGTCTTGATTCGCTTGACGCTGCTG” the same measures were 1.32 z-score and 1.26 z-score.
For “CCGATTAACATCAAGGAAATTCCTGATGTTAATCGGGTCTTGATTCGCTTGACGCTGCTG” the same measures were 2.23 z-score and 4.14 z-score.
For “CCGATTAACATCACGTACTTTCCTGATGTTAATCGGGTCTTGATTCGCTTGACGCTGCTG”, the binding signal with GST-Dm-Relish amounted to 4.78 z-score; in the test with GST-Aq-NF-kB, 2.39 z-score.
For “CCGATTAACATCACGGAAACCACTGATGTTAATCGGGTCTTGATTCGCTTGACGCTGCTG” the same measures were 3.59 z-score and 1.46 z-score.
“CCGATTAACATCAGGATTTTTTATGATGTTAATCGGGTCTTGATTCGCTTGACGCTGCTG”: the results for the binding signal with GST-Dm-Relish and with GST-Aq-NF-kB were 2.63 z-score and 1.59 z-score, respectively.
As to “CCGATTAACATCACGTGGTTTCCTGATGTTAATCGGGTCTTGATTCGCTTGACGCTGCTG”, the binding signal was found to be 3.67 z-score with GST-Dm-Relish and 1.63 z-score with GST-Aq-NF-kB.
The corresponding values for “CCGATTAACATCAGGAATTTTACTGATGTTAATCGGGTCTTGATTCGCTTGACGCTGCTG” are 1.49 z-score and 1.14 z-score.
